Laboratory results: PubChem BioAssay (EPA / NIEHS)
The source made the active and inactive calls. How the source made its calls: active means hit-call score of the fitted dose curve at least 0.9, where 1 is the maximum; inactive means score below 0.9.

Legend:
[1] = target: CCAAT/enhancer-binding protein beta (Homo sapiens) (UniProt P17676); experiment: ATG_C_EBP_CIS: Attagene CIS-FACTORIAL HepG2 Assay for human CCAAT/Enhancer Binding Protein (C/EBP) beta (AID 2282927); details: HepG2 Attagene cis-factorial transcription factor reporter; actives raise or lower the signal
Summary of the method: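 Chemical-treated HepG2 cells (24 h) bearing cis-regulated reporter constructs were processed for total RNA, then reverse transcription, PCR amplification, fluorescent primer extension and fragment analysis; gain- and loss-of-signal were fitted against DMSO.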

[2] = ATG_CMV_CIS: Attagene CIS-FACTORIAL HepG2 Assay for human CMV (Internal Marker) (AID 2282928); details: HepG2 CMV promoter reporter, transcription factor profiling; actives raise or lower the signal;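 further: endpoint acts as a background internal control marker rather than a target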
Summary of the method: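 Endogenous transcription factor activity read in HepG2 via transfected cis-promoter reporter units. After 24 h dosing, reporter mRNA measured by RT-PCR/capillary electrophoresis; gain or loss of signal fit relative to DMSO.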

[3] = ATG_DR4_LXR_CIS: Attagene CIS-FACTORIAL HepG2 Assay for human Liver X Receptor (LXR), DR4 submotif (AID 2282929); details: HepG2 Attagene DR4 cis-reporter, mRNA transcription; actives raise or lower the signal
Summary of the method: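 Total RNA from 24 h-treated, MRTU-transfected HepG2 cells underwent reverse transcription, PCR, fluorescent primer extension and restriction digestion before capillary electrophoresis. Both increases and decreases in reporter signal were fitted against DMSO.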

[4] = ATG_AP_1_CIS: Attagene CIS-FACTORIAL HepG2 Assay for human Activator Protein 1 (AP-1) (AID 2282931); details: HepG2 Attagene cis-factorial AP-1 reporter mRNA; actives raise or lower the signal
Summary of the method: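 HepG2, transient cis-reporter transfection; 24 h; readout RT-PCR/CE fluorescence; DMSO baseline, gain and loss fitted.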

[5] = ATG_AP_2_CIS: Attagene CIS-FACTORIAL HepG2 Assay for human Activator Protein 2 (AP-2) (AID 2282932); details: HepG2 AP-2 cis-reporter, Attagene transcription factor profiling; actives raise or lower the signal
Summary of the method: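 HepG2 cells were transiently transfected with multiple cis-promoter reporter transcription units and dosed for 24 h. Reporter mRNA was measured by RT-PCR with capillary electrophoresis fluorescence; bidirectional fits relative to DMSO baseline.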

[6] = ATG_BRE_CIS: Attagene CIS-FACTORIAL HepG2 Assay for human Bone Morphogenetic Protein (BMP) Response Element (BRE) (AID 2282933); details: HepG2 BMP response element reporter, Attagene transcription factor profiling; actives raise or lower the signal
Summary of the method: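 HepG2 cells transiently transfected with CIS reporter units (endogenous TF activity, BMP response element), dosed 24 h. Reporter mRNA quantified by RT-PCR, fluorescent labelling and capillary electrophoresis; bidirectional fit vs DMSO baseline.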

[7] = target: Transcription factor E2F1 (Homo sapiens) (UniProt Q01094); experiment: ATG_E2F_CIS: Attagene CIS-FACTORIAL HepG2 Assay for human E2F Transcription Factor 1 (AID 2282935); details: HepG2 Attagene cis-reporter, E2F reporter RNA transcripts; actives raise or lower the signal
Summary of the method: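 HepG2 cells transiently transfected with multiplexed cis-element reporter units, dosed for 24 h. Reporter mRNA measured by RT-PCR, 6-FAM primer-extension labeling, HpaI digestion and capillary electrophoresis; bidirectional fit versus DMSO baseline.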

[8] = ATG_E_Box_CIS: Attagene CIS-FACTORIAL HepG2 Assay for human Enhancer Box (E-box) (AID 2282936); details: HepG2 E-box cis-reporter transcription, actives raise or lower the signal
Summary of the method: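 HepG2 cells transiently transfected with multiplexed cis-element reporter units sensing endogenous transcription factor activity; 24 h compound exposure. Reporter mRNA measured by RT-PCR, 6-FAM primer extension, HpaI digestion and capillary electrophoresis; bidirectional fit versus DMSO.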

[9] = ATG_M_61_CIS: Attagene CIS-FACTORIAL HepG2 Assay for M61 Transcription Factor (Internal Marker) (AID 2282937); details: HepG2 Attagene CIS-FACTORIAL M61 internal marker reporter; actives raise or lower the signal
Summary of the method: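 Transfect HepG2 with MRTUs; dose 24 h; isolate RNA; reverse-transcribe with DNase I treatment; PCR-amplify, FAM-label and cut with HpaI for 2 h at 37 C; resolve by CE. Bidirectional fitting against DMSO.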

[10] = ATG_EGR_CIS: Attagene CIS-FACTORIAL HepG2 Assay for human Early Growth Response 1 (EGR1) (AID 2282938); details: HepG2 Attagene CIS-FACTORIAL EGR reporter mRNA; actives raise or lower the signal
Summary of the method: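 After a 24 h treatment of transiently transfected HepG2 cells, total RNA was reverse-transcribed and reporter sequences PCR-amplified, labelled and run on capillary electrophoresis. Reporters sit under cis-regulatory promoters sensing endogenous factors.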

[11] = ATG_Ets_CIS: Attagene CIS-FACTORIAL HepG2 Assay for human Erythroblast Transformation Specific (ETS) (AID 2282941); details: HepG2 ETS cis-reporter transcription, actives raise or lower the signal
Summary of the method: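 Steps: transfect HepG2 with multiple reporter units; treat compound 24 h; isolate RNA, DNase-treat, reverse-transcribe; PCR-amplify, label with 6-FAM, digest with HpaI; separate by capillary electrophoresis. Activity fitted both directions versus DMSO.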

[12] = ATG_GATA_CIS: Attagene CIS-FACTORIAL HepG2 Assay for human GATA Binding Protein (AID 2282944); details: HepG2 GATA cis-element reporter, Attagene multiplex mRNA; actives raise or lower the signal
Summary of the method: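 HepG2 cells transiently transfected with multiplexed cis-element reporter units measure endogenous GATA activity; after 24 h compound exposure, reporter mRNA quantified by RT-PCR and capillary electrophoresis. Changes fitted in both directions vs DMSO.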

[13] = ATG_GLI_CIS: Attagene CIS-FACTORIAL HepG2 Assay for human Zinc Finger Protein GLI1 (AID 2282945); details: HepG2, Attagene cis-factorial reporter mRNA, GLI element; actives raise or lower the signal
Summary of the method: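 HepG2 cells transiently transfected with cis-promoter multiplexed reporter units report endogenous transcription factor activity. After 24 h chemical exposure, reporter mRNA was quantified by RT-PCR, 6-FAM labelling, HpaI digestion and capillary electrophoresis, with bidirectional fitting against DMSO.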

[14] = ATG_ISRE_CIS: Attagene CIS-FACTORIAL HepG2 Assay for human Interferon Regulatory Factor 1 (IRF1) binding to an Interferon-Stimulated Response Element (ISRE) (AID 2282948); details: HepG2 ISRE cis-reporter (Attagene), mRNA transcription readout; actives raise or lower the signal
Summary of the method: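 Transfected HepG2 (multiple reporter transcription units, cis elements) dosed 24 h. RNA → oligo(dT) RT → PCR → 6-FAM primer extension → HpaI → CE. DMSO = negative control/baseline.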

[15] = ATG_M_32_CIS: Attagene CIS-FACTORIAL HepG2 Assay for M32 Transcription Factor (Internal Marker) (AID 2282949); details: HepG2 Attagene cis-factorial M32 reporter, mRNA; actives raise or lower the signal;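 further: background control marker of the multiplexed CIS panel rather than a real target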
Summary of the method: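 Internal background marker read-out: RT-PCR/capillary electrophoresis fluorescence of reporter transcripts from transiently transfected HepG2 cells after 24 h chemical exposure. Activity fitted bidirectionally relative to DMSO negative control.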

[16] = ATG_M_06_CIS: Attagene CIS-FACTORIAL HepG2 Assay for M06 Transcription Factor (Internal Marker) (AID 2282950); details: HepG2 Attagene CIS-FACTORIAL M06 internal marker reporter; actives raise or lower the signal
Summary of the method: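 Internal background marker within multiplexed cis-reporter HepG2 system. Cells transiently transfected, dosed 24 h; reporter mRNA measured by RT-PCR, HpaI digestion and capillary electrophoresis. Bidirectional fit relative to DMSO.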

[17] = target: Hepatocyte nuclear factor 6 (Homo sapiens) (UniProt Q9UBC0); experiment: ATG_HNF6_CIS: Attagene CIS-FACTORIAL HepG2 Assay for human Hepatocyte Nuclear Factor 6 (HNF6) (AID 2282952); details: HepG2 Attagene cis-factorial HNF6 reporter transcription; actives raise or lower the signal
Summary of the method: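 Transiently transfected HepG2 cells expressing cis-regulated reporter transcription units were exposed to chemical for 24 h in a 24-well format. Reporter transcript abundance was determined by fluorescence capillary electrophoresis.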

[18] = ATG_MRE_CIS: Attagene CIS-FACTORIAL HepG2 Assay for human Metal Responsive Element (MRE) (AID 2282954); details: HepG2 MRE cis-reporter transcription, Attagene multiplex; actives raise or lower the signal
Summary of the method: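 HepG2 cells transiently transfected with multiple cis-element reporter units measure endogenous MTF1-driven transcription. After 24 h compound exposure, reporter mRNA is quantified by RT-PCR with 6-FAM labelling, HpaI digestion and capillary electrophoresis; bidirectional fits versus DMSO.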

[19] = ATG_PXRE_CIS: Attagene CIS-FACTORIAL HepG2 Assay for human Pregnane X Receptor Element (PXRE) (AID 2282957); details: HepG2 Attagene CIS-FACTORIAL PXRE reporter, mRNA; actives raise or lower the signal
Summary of the method: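 Cis-element reporter mRNA in human hepatoma HepG2 cells is measured 24 h post-dosing by RT-PCR, primer-extension labeling and capillary electrophoresis; gain or loss of signal is fitted relative to DMSO.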

[20] = ATG_Sox_CIS: Attagene CIS-FACTORIAL HepG2 Assay for human SRY-box transcription factor (SOX) (AID 2282960); details: HepG2 Attagene cis-factorial SOX reporter, mRNA; actives raise or lower the signal
Summary of the method: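 HepG2, cis reporter units, 24 h exposure. Reporter mRNA: RT-PCR → FAM labelling → HpaI → CE fluorescence. Bidirectional fit vs DMSO.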

Measured: AC50

Sequence of CCAAT/enhancer-binding protein beta (Homo sapiens) (P17676 whole entry, looked up, the tested form may be a part): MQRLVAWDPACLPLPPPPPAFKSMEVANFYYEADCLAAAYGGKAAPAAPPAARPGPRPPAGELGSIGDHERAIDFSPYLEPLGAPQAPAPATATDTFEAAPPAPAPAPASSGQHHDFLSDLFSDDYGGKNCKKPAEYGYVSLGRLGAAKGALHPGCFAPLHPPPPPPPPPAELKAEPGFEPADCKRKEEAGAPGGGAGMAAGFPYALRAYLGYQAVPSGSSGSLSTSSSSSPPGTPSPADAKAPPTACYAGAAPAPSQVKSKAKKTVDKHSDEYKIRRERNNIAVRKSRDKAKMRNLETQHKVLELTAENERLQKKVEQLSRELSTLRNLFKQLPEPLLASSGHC
Sequence of Hepatocyte nuclear factor 6 (Homo sapiens) (Q9UBC0 whole entry, looked up): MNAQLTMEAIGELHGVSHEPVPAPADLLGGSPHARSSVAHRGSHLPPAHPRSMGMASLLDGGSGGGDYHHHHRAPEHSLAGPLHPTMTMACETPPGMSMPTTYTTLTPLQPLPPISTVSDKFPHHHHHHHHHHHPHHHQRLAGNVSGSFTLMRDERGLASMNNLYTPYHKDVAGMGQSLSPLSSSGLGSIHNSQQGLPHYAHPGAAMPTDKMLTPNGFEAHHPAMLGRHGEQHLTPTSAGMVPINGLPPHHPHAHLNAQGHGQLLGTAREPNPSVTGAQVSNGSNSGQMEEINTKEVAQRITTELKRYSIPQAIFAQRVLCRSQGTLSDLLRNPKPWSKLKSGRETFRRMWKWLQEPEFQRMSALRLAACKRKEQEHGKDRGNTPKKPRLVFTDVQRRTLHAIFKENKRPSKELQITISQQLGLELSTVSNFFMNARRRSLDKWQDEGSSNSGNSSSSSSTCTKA
Sequence of Transcription factor E2F1 (Homo sapiens) (Q01094 whole entry, looked up): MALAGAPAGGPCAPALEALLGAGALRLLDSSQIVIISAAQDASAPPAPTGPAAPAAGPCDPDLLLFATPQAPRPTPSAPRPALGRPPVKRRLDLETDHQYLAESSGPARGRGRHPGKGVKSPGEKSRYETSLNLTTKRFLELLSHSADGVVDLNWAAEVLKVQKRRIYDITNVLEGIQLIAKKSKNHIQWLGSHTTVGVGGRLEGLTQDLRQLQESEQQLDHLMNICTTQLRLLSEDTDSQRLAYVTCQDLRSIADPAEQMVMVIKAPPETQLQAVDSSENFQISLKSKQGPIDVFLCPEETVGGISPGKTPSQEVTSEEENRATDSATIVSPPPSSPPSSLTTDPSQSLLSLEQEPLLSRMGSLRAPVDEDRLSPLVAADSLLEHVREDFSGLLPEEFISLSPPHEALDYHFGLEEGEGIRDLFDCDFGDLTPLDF

C=CC(=O)OCC(CC)CCCC (stereo not given)
active: [3] 147 µM
inactive: all other assays above

Cc1ccccc1CCl
inactive: all assays above

O=[N+]([O-])O
inactive: all assays above

[CH3][Sn]([CH3])([Cl])[Cl]
inactive: all assays above

Nc1c(Cl)c(Cl)c(Cl)c(Cl)c1Cl
active: [2] 34.2 µM | [19] 15.4 µM
inactive: all other assays above

Cc1ccc(N(SC(F)(Cl)Cl)S(=O)(=O)N(C)C)cc1
active: [2] 15.8 µM | [3] 15.2 µM | [10] 11.1 µM | [13] 11.1 µM | [14] 14.7 µM | [18] 15.8 µM | [20] 18.5 µM
inactive: all other assays above
